# Data published in PubChem BioAssay (NCATS).
# Records with an inconclusive call do not appear. Active and inactive are the calls of the source. The call rests on the fitted dose curve; in most records, active means well fitted inhibition curve with a large enough effect; inconclusive means small, poorly fitted or top-dose-only effect, or effect the other way; inactive means no such curve, though single readings can be large or run the other way. Residues, ends and D or L forms follow the SMILES beside them. *: point of attachment. Cbz = O=C(OCc1ccccc1)*
# Assay: High Content Imaging Cell-Based qHTS for Inhibitors of the mTORC1 Signaling Pathway in MEF Cells (AID 2667);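 on activity change, negative = inhibition: Tsc2-/- p53-/- MEFs stably re-expressing wild-type Tsc2 exposed 24 h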
# Conditions: series mostly up to 38.3 µM; activity change, negative = inhibition: at the top concentration
# Excerpt: NIH Molecular Libraries Probe Production Centers Network [MLPCN]
# NIH Chemical Genomics Center [NCGC]
# Assay Submitter (PI): Blenis, John; Hoffman, Greg; Harvard University
# NCGC Assay Overview: The mammalian target of rapamycin (mTOR) is an intracellular serine/threonine kinase Aberrant regulation of mTOR signaling plays a causative role in a number of human diseases, including cancer, benign tumors such as lymphangioleiomyomatosis (LAM) and Tuberous Sclerosis Complex (TSC), and metabolic diseases such as diabetes and obesity. This project aims to identify inhibitors of ribosomal protein S6 (rpS6) phosphorylation. The phosphorylation of rpS6 is a key event downstream of mTOR activation. The assay uses a phospho-specific antibody of phospho-rpS6 to detect inhibitors of mTOR activation. Mutations in the Tsc1 and Tsc2 genes are the underlying genetic lesions responsible for TSC, causing constitutive activation of the mTORC1 pathway and leading to profound effects on cell metabolism. Aberrant metabolism in cancer has recently received significant attention as a target to develop therapeutic agents in the treatment of cancer.1 As Tsc2-/- cells have lost the ability to respond to energy and growth factor deprivation, these cells are unable to properly down regulate cellular biosynthetic processes in response to metabolic stress, and are thus extremely sensitive to glucose deprivation-induced death.2 A central goal of this project is to explore the unique cell survival and metabolic properties of cells with Tsc1 or Tsc2 by screening for compounds that selectively target the Tsc2-/- MEFs by screening both Tsc2-/- and WT MEF cell lines. We hope to better understand these aspects of TSC physiology in order to exploit them for therapeutic benefit.
# NCGC IN Cell Assay Protocol:
# For quantitative high throughput analysis of mTORC1 signaling, we developed a cell-based assay for immuno-fluorescence based detection of rpS6 phosphorylation on the Acumen Explorer that will be used a platform for the primary small molecule screen. Mouse embryonic fibroblasts (MEFs) are cultured in 1536-well plates using DMEM + 10% FBS. Twenty-four hrs after plating, test compounds (solubilized in DMSO) are delivered and incubated with the cells for 24 hrs at 37 degree Celsius. Following the incubation, media with compound is aspirated and the cells are fixed in 4% paraformaldehyde (PFA) containing PBS + 0.2% TX-100. Next, PFA is aspirated, cells are washed two times with PBS plus 0.2% TX-100 and the cells are blocked for 1 hr at room temperature (blocking buffer: LiCOR Blocking Buffer plus 0.2% TX-100). This is followed by aspiration and staining with Alexa-488 conjugated-phospho-rpS6 Ser235/236 antibody for 2 hours at room temperature (Cell Signaling Technology # 4803, 1:50 dilution in blocking buffer). Cells are washed two times with PBS plus 0.2% TX-100, and stained with 10 uM propidium iodide (PI) for 20-25 minutes for cell number measurement (1:500 dilution of Hoescht staining is also added for IN Cell imaging). Active wells which are selected (based on Acumen results) are imaged on the IN Cell 1000 (GE Healthcare) using the D360/40X and HQ480/40X excitation filters for the Hoechst and Alexa-488 cytoplasmic stains, respectively. The fluorescence emission filters used were HQ460/40M and HQ535/50M for the Hoechst and Alexa-488 cytoplasmic stains, respectively. The normalized phospho-S6 staining is calculated as the ratio of […] for the single concentration rapamycin control ([…] nM) and DMSO columns. […] Inhibition of the pathway is defined based on the normalized phospho-S6 intensity in rapamycin treated cells. Each treatment is reported as the % positive cells in the well, where thresholds are defined by selecting wells with the highest and lowest signal and differentiating between the % non-active and % active populations. […]
# Potency means the concentration at half of the fitted maximal effect.
SMILES,"activity change, negative = inhibition",Potency
Cn1ccnc1,-100% (inactive),
NC(N)=NC(N)=Nc1ccccc1,-100% (inactive),
Cc1cc2c(cc1Cl)N(C(=O)Nc1ccnc3ccccc13)CC2,-100% (inactive),
NS(=O)(=O)c1cccc2c1c([N+](=O)[O-])cc1nc(O)c(O)nc12,-100% (inactive),
N=C(N)SCCN,-100% (inactive),
OC[C@H]1O[C@H](n2cnc3c(N[C@H]4CCC[C@@H]4O)ncnc32)[C@H](O)[C@@H]1O,-100% (inactive),
CCc1ccc2c(-c3cccc(Cl)c3)nc(=O)n(CC)c2n1,-100% (inactive),
COc1ccc(-c2cc3ncc(C)n3c(Nc3ncccc3C(N)=O)n2)cc1OC,-100% (inactive),
CN1CCC2(CCN3CCc4c(oc5ccccc45)C3C2)N(C)C1=O (stereo not given),-100% (inactive),
c1ccc(C(NCCNC(c2ccccc2)c2ccccc2)c2ccccc2)cc1,,13.1 µM (active)
CC(N)=O,-100% (inactive),
NC(N)=[N+]1CCc2ccccc2C1,-100% (inactive),
CC#CCOC(=O)c1c(C)nc2sc3c(c2c1N)CCC(O)C3 (stereo not given),-100% (inactive),
O=C(O)C1CCCNC1 (stereo not given),-100% (inactive),
CCCC(=O)NCCc1c2n(c3ccc(OC)cc13)CCCc1ccccc1-2,-100% (inactive),
Oc1ccc(/C=C/c2ccc(/C=C/c3ccc(O)cc3)c(Br)c2)cc1,-100% (inactive),
NC(=Nc1ccccc1)NC(=O)c1nc(Cl)c(N)nc1N,-100% (inactive),
C[C@](Cc1ccc(O)c(O)c1)(NN)C(=O)O,-100% (inactive),
C=C(C)C1CC=C(C(=O)O)CC1 (stereo not given),-100% (inactive),
O=C(c1ccc2c(c1)OCCO2)N1CCCCC1,-100% (inactive),

SMILES,"activity change, negative = inhibition",Potency
Cc1nc(N=Nc2cc(S(=O)(=O)O)c3cc([N+](=O)[O-])cc(S(=O)(=O)O)c3c2)c(COP(=O)(O)O)c(C=O)c1O,-100% (inactive),
O=C(O)Cc1ccc(O)c(O)c1,-100% (inactive),
Cc1cccc(C(=O)NCN2CCN(c3ccccc3C#N)CC2)c1,-100% (inactive),
C=CC[C@H](N)C(=O)O,-100% (inactive),
CSC(N)=NCCC[C@H](N)C(=O)O,-100% (inactive),
COc1ccc(-c2ccc(N)[n+](CCCC(=O)O)n2)cc1,-100% (inactive),
CNC(=O)c1cc2c(cn1)[nH]c1ccccc12,-100% (inactive),
Cc1ccc([N+](=O)[O-])cc1S(=O)(=O)N(C)C,-100% (inactive),
C=C1C(=O)O[C@@H]2[C@H]3O[C@]3(C)CCC=C(C)CC[C@@H]12,-100% (inactive),
COc1ccc(CCn2nnnc2C2(c3ccc(C)cc3)CC2)cc1,-100% (inactive),
O=C(O)C1=CCNCC1,-100% (inactive),
O=C(O)c1cccnc1C(=O)O,-100% (inactive),
O=C1Nc2ccc(I)cc2/C1=C/c1cc(Br)c(O)c(Br)c1,-100% (inactive),
CC(C)[C@H](NC(=O)OCc1ccccc1)C(=O)N[C@H](C=O)Cc1ccccc1 (Cbz-Val-Phe-aldehyde),-100% (inactive),
C[C@]12C=CC(=O)C=C1CC[C@@H]1C2=CC[C@]2(C)[C@@H](C(=O)CN3CCN(c4cc(N5CCCC5)nc(N5CCCC5)n4)CC3)CC[C@@H]12,-100% (inactive),
COc1cc(N)c(Cl)cc1C(=O)OCCN1CCCCC1,-100% (inactive),
O=c1ccc2c(OCCCCc3ccccc3)c3ccoc3cc2o1,-100% (inactive),
CN1CCN(c2nc3cc(C(F)(F)F)ccc3n3cccc23)CC1,-100% (inactive),
N[C@@H](Cc1ccc(F)cc1)C(=O)O,-100% (inactive),
O=C(O)CCC/C=C\C[C@@H]1[C@@H](/C=C/[C@H](O)C2Cc3ccccc3C2)[C@@H](F)C[C@@H]1O,-100% (inactive),
